# PubChem BioAssay AID504329 (Southern Research Specialized Biocontainment Screening …, 2011)
# Hit rate of the full screen: of about 340,000 compounds, about 1,000 (0.29%) were called active. Only a sample is shown. Measured potencies and affinities stand elsewhere. Unmarked numbers belong to inactive results. Rule as the data show it: inconclusive = inhibition above about 27% without an active follow-up result; inactive = below that.
# Assay: H1N1 influenza NS1A inhibitors, functional cell based assay (AID 504329)
# Conditions: percent inhibition, at 12.5 µM, stronger effect = higher value
row,Compound,inhibition [%]
1,CSCCC(=O)NC1CCCN(CCc2ccccc2)C1 (stereo unspecified),-10.8
2,O=C(NC1=NCCS1)c1cc(-c2cccs2)nc2ccccc12,1.99
3,Clc1cccc(CN2CCCCCCC2)c1Cl,-8.07
4,COc1cc(C2NC(=O)NC(C)=C2C(=O)OC2CCC(C)CC2)ccc1O (stereo unspecified),-1.48
5,CCC(=O)Nc1nc(-c2ccccc2)nc(SC)c1C(C)=O,5.59
6,O=C(NCCCN1CCCC1=O)C(=O)NCC1OCCCN1S(=O)(=O)c1cc(F)ccc1F (stereo unspecified),-6.67
7,Cc1ccc(C(=O)N2CCN(c3ccc(NC(=O)c4cccnc4Cl)cc3)CC2)cc1,0.28
8,COc1ccc(C2=C(Nc3ccc(C)cc3)c3ccccc3C2=O)cc1,-3.38
9,COC1=C(Nc2ccc(OC)cc2)C(=O)C(OC)=C(Nc2ccc(OC)cc2)C1=O,0.15
10,CCN(CC)c1ccc(NC2=C(Cl)C(=O)c3ccccc3C2=O)cc1,27.5
11,COc1ccc(NC2=C(NC(C)=O)C(=O)c3ccccc3C2=O)cc1,0.92
12,Cc1ccc(NC2=C(Cl)C(=O)c3ccccc3C2=O)cc1,2.23
13,Cc1ccc(NC2=C(N3CCCCC3)C(=O)c3ccccc3C2=O)cc1,28.7
14,O=C1C(Cl)=C(Nc2ccccc2)C(=O)c2ccccc21,-3.5
15,CC(=O)c1ccc(NC2=C(N3CCOCC3)C(=O)c3ccccc3C2=O)cc1,3.86
16,CC(C)CC(OC(=O)c1cccs1)C(=O)NCC1CCCO1 (stereo unspecified),11.2
17,COc1ccccc1N1CCN(C(=O)c2ccc(S(=O)(=O)N3CCCC3)cc2)CC1,4.29
18,COc1ccc(NC(=O)COC(=O)CCc2ccc(S(=O)(=O)N3CCOCC3)cc2)cc1Cl,-1.5
19,CCOC(=O)c1sc2nc(N3CCOCC3)c3c(c2c1N)CCC3,8.09
20,Cc1ccc(CNC(=O)Cn2nnc3ccccc3c2=O)cc1,-3.7
21,COC(=O)c1ccc(NC(=S)NC2CC(C)(C)NC(C)(C)C2)cc1,-11.7
22,CCOC(=O)C1(CCCc2ccccc2)CCN(C(=O)c2cnn(CC)c2)CC1,0.777
23,O=C(NC(=S)Nc1ccc(F)c([N+](=O)[O-])c1)c1ccccc1F,6.76

row,Compound,inhibition [%]
1,COc1cc(/C=C/C(=O)OCC(=O)NCCN2C(=O)CSC2=O)ccc1OCC#N,1.99
2,CC(C)CN(C(=O)CCC(=O)OCc1ccc(Cl)cc1Cl)c1c(N)n(CC(C)C)c(=O)[nH]c1=O,-1.56
3,CCN(CC)c1ccc(N=Nc2nn(C)c(C)c2[N+](=O)[O-])cc1,9.15
4,CCN(Cc1ccccc1)c1ccc(/C=N/NS(=O)(=O)c2ccc(C)c([N+](=O)[O-])c2)cc1,-1.19
5,Cn1c2c(c(=O)n(C)c1=O)C(c1ccc(F)cc1)C(C#N)=C(N)O2 (stereo unspecified),-0.36
6,Cc1cccc(/C=N/NC(=O)c2ccc(NC(=O)c3ccccc3C)cc2)n1,-6.91
7,CCNC(=O)C(=O)N1CCC2(CC1)OCCN2S(=O)(=O)c1ccc(C)cc1,5.17
8,CCC(/C=C1\Sc2ccc(OC)cc2N1CC)=C\c1sc2ccc(OC)cc2[n+]1CCCS(=O)(=O)[O-],-0.43
9,CCC(=O)/C=C1\Sc2ccc(OC)cc2N1CCO,7.02
10,O=C(COC(=O)/C=C/c1ccccc1[N+](=O)[O-])NC1CC1,0.04
11,CCN(CC)Cc1ccccn1,0.25
12,OCCN(Cc1ccccc1)Cc1ncccc1O,-15.6
13,CCn1c(SCC(=O)NC(C)c2ccccc2)nc2ccccc21 (stereo unspecified),6.4
14,COc1ccc(C(C)(C)C)cc1NC(=O)COC(=O)CSCc1c(C)noc1C,12.6
15,COC(=O)C1=C(C(=O)OC)SC(=C2C(=S)C(C)(C)N(C(=O)CC(C)C)c3ccccc32)S1,18.9
16,COC(=O)C1=C(C(=O)OC)SC(=C2C(=S)C(C)(C)N(C(=O)C(C)C)c3ccccc32)S1,26.5
17,CC(=O)C1=C(C)N(Cc2ccccc2)C(=O)N[C@H]1c1cccc(F)c1,-6.27
18,CC(C)=C(NC(=O)c1ccccc1)C(=O)Nc1ccc(C(=O)O)cc1,-12.3
19,O=C1C=C(O)c2cccc(O)c2C1=O,3.19
20,O=C1C(=O)c2c(ccc3ccccc23)-c2ccccc21,0.1
21,CC(=O)c1ccc(S(=O)(=O)N(CCCO)Cc2cc3cc4c(cc3[nH]c2=O)OCCO4)cc1,-6.83
22,COCCNC(=S)Nc1ccc2nc(N3CCN(C)CC3)cc(C)c2c1,8.16
23,O=C(CNS(=O)(=O)c1ccccc1)Nc1ccccc1Br,-10.4

row,Compound,inhibition [%]
1,Cc1c(NC(=S)N/N=C/C=C/c2ccc([N+](=O)[O-])cc2)c(=O)n(-c2ccccc2)n1C,1.25
2,Cc1c(NC(=S)N/N=C/c2ccc(O)cc2)c(=O)n(-c2ccccc2)n1C,-9.33
3,Cc1c(NC(=S)N/N=C/c2ccc(Br)cc2)c(=O)n(-c2ccccc2)n1C,0.4
4,Cc1c(NC(=S)N/N=C/c2cc([N+](=O)[O-])ccc2O)c(=O)n(-c2ccccc2)n1C,2.17
5,CCCOc1ccc(/C=N/NC(=O)CSCc2ccc([N+](=O)[O-])cc2)cc1OCC,-9.68
6,CC(C)CN(C(=O)C1CCCO1)C1CCS(=O)(=O)C1 (stereo unspecified),-6.34
7,O=C(Oc1coc(CSc2ncccn2)cc1=O)c1cccs1,-4.51
8,COC(=O)C1=C(CSc2nccn2C)NC(=O)NC1c1cc(C)ccc1C (stereo unspecified),1.93
9,Cc1c(OC(C)C(=O)NCc2ccccn2)ccc2c3c(c(=O)oc12)CCCC3 (stereo unspecified),-4.86
10,C=CCOc1ccc(/C=N/NC(=O)CC(=O)NC2CCCCC2)cc1,6.03
11,CC1(C(=O)Nc2nc3ccc(S(C)(=O)=O)cc3s2)CC1(Cl)Cl (stereo unspecified),5.4
12,O=C(O)c1cccc(NN=C2c3ccccc3-c3ccccc32)c1,10.1
13,O=C(O)c1ccc(N=N/C(=N\Nc2ccc(C(=O)O)cc2)c2ccccc2)cc1,15.3
14,CC(=O)c1cccc(NC(=O)CN2C(=O)NC(C)(c3ccc4c(c3)OCCCO4)C2=O)c1 (stereo unspecified),2.48
15,COc1ccccc1CNC(=O)Cn1cc([N+](=O)[O-])ccc1=O,-14
16,Cc1cccnc1Nc1nc(-c2ccccc2)cs1,-4.02
17,c1ccc(Nc2nc(-c3ccccn3)cs2)cc1,8.8
18,Cc1cccnc1Nc1nc(-c2ccc(O)cc2)cs1,5.7
19,Cc1cccc(Nc2nc(-c3cccs3)cs2)n1,8.74
20,CCCc1nnc(NC(=O)CCC(=O)N2CCN(CCOC(c3ccccc3)c3ccccc3)CC2)s1,0.42
21,O=CNCC(=O)NC1CCCCCC1,-2.65
22,Cc1ccc(OCC(=O)N/N=C/c2cccnc2)cc1C,-11
23,O=C1NC(=O)C(CC(=O)N(c2ccccc2)C2(C(=O)NC3CCCC3)CCCCC2)N1 (stereo unspecified),-0.63

row,Compound,inhibition [%]
1,CC(Oc1ccc(Cl)cc1Cl)C(=O)Nc1ccc(N2CCN(C)CC2)cc1 (stereo unspecified),9.83
2,CCN1CCN(C2=C(NS(=O)(=O)c3ccc(C)cc3)C(=O)c3ccccc3C2=O)CC1,10.6
3,CC(=O)Nc1ccc(S(=O)(=O)NC2=C(N3CCN(Cc4ccccc4)CC3)C(=O)c3ccccc3C2=O)cc1,12.6
4,Cc1ccc(S(=O)(=O)CC(=O)N2CCN(c3ccccc3F)CC2)cc1,2.84
5,CCOC(=O)N1CCN(C2=C(NS(=O)(=O)c3ccc(NC(C)=O)cc3)C(=O)c3ccccc3C2=O)CC1,12.4
6,Cc1ccc(S(=O)(=O)NCC(=O)N2CCN(c3ccccc3F)CC2)cc1,11.9
7,CCN1CCN(C2=C(NS(=O)(=O)c3ccccc3)C(=O)c3ccccc3C2=O)CC1,-3.88
8,Cc1ccc(S(=O)(=O)Nc2nc3ccccc3nc2N2CCN(c3ccccc3F)CC2)cc1,-0.57
9,CCOC(=O)N1CCN(C2=C(NS(=O)(=O)c3ccccc3)C(=O)c3ccccc3C2=O)CC1,18.6
10,CC(C)(C)NC(=O)C12CC3CC(CC(Cl)(C3)C1)C2,1.34
11,O=C(COC(=O)c1ccc(Br)c(S(=O)(=O)N2CCOCC2)c1)NC1CC1,-5.17
12,CCOC(=O)c1cc(S(=O)(=O)NC2CCC(C)CC2)cn1C (stereo unspecified),-6.39
13,CCCOc1ccc(NC(=O)C(=O)NCCCn2ccnc2)cc1,-6.26
14,Cc1cccc(Oc2cnn(C(C)(C)C)c(=O)c2Cl)c1,-1.49
15,CN1CCN(c2ccc(Cl)cc2NC(=O)CC2OC(=O)c3ccccc32)CC1 (stereo unspecified),-6.08
16,CCOC(=O)c1c(C)nc2c(c1-c1ccccc1)C(=O)c1ccccc1-2,-17.6
17,O=C1c2ccccc2-c2c1cccc2C(=O)N1CCN(C(=O)c2ccco2)CC1,0.55
18,O=C(O)CCCNc1cc(N2CCN(C(=O)c3ccco3)CC2)c2noc3c2c1C(=O)c1ccccc1-3,25.1
19,CCOC(=O)N1CCN(c2cc(NCCO)c([N+](=O)[O-])c3nonc23)CC1,-0.42
20,CCOC(=O)c1c(C)oc2c1C(=O)c1ccccc1C2=O,15.3
21,CCOC(=O)N1CCN(c2ccccc2O)CC1,-11.3
22,CC(=O)OCCNc1cc(Sc2nc3ccccc3[nH]2)c2nonc2c1[N+](=O)[O-],-9.31
